# From PubChem BioAssay (Tox21)
# Results filed as inconclusive are left out. Entries that show only a call come without a potency. Values without a mark were called inactive. Active and inactive are the calls of the source. Unless noted, calls follow the shape of the dose curve; as a rule, active = well fitted curve in the direction sought with a large enough effect in the repeat runs; inconclusive = weak or mixed curves; inactive = no such curve, though single readings can be large; an effect the other way counts as inactive or inconclusive.
# What was measured:
# [1] = molecular target: Retinoic acid receptor RXR-alpha (Homo sapiens) (UniProt P19793); assay: qHTS assay to identify small molecule agonists of the RXR signaling pathway (AID 1159527; calls by dose curve; also: nearly all actives have a fitted effect of over 35% in size; also: potency is read from the fitted curve at half-maximal effect); conditions: HEK293T RXRa-UAS-bla, beta-lactamase ratio, 16 h; series mostly up to 76.8 µM
# Chain of Retinoic acid receptor RXR-alpha (Homo sapiens) (P19793 whole entry, looked up): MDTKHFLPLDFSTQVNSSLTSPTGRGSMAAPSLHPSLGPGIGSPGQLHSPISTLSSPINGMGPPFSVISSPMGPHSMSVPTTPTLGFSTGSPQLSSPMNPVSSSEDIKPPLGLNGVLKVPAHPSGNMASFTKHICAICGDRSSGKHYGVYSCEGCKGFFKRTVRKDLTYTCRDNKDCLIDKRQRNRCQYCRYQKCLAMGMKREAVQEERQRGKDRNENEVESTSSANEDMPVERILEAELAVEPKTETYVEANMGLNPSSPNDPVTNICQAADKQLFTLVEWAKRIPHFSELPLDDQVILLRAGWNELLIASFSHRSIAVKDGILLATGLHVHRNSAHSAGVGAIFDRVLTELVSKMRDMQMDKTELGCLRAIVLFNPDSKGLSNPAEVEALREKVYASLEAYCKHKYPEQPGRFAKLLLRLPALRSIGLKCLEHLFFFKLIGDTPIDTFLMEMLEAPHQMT
# Procedure, shortened: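 GeneBLAzer RXR-alpha-UAS-bla HEK 293T cells in medium with 2% charcoal-stripped FBS, pre-incubated 5 hr at 37 C, then exposed to compounds 16 hr. Beta-lactamase reporter read by FRET substrate, 2 hr room temperature, 460/530 nm emission.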
# [2] = qHTS assay to identify small molecule agonists of the RXR signaling pathway - cell viability counter screen (AID 1159529); conditions: RXR-alpha-bla HEK293T viability, CellTiter-Glo, 16 h; series mostly up to 76.8 µM; also: nearly all actives have a fitted effect of over 50% in size
# Procedure, shortened: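 RXR-alpha-UAS-bla HEK 293T cells in medium with 2% charcoal-stripped FBS were preincubated 5 hr, then exposed to compounds for 16 hr at 37 C. Viability was read as CellTiter-Glo luminescence after 30 min at room temperature.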
# [3] = qHTS assay to identify small molecule antagonists of the retinoid acid receptor (RAR) signaling pathway - cell viability counter screen (AID 1159551); conditions: C3RL4 cells viability, ATP luminescence (CellTiter-Glo), 6 h; series mostly up to 92.4 µM; also: nearly all actives have a fitted effect of over 35% in size
# Procedure, shortened: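 Seed C3RL4 cells; next day add compound, then retinol to 1 uM final; incubate 6 h at 37 C; add CellTiter-Glo; read luminescence after 30 min at RT.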
# [4] = qHTS assay to identify small molecule antagonists of the retinoic acid receptor (RAR) signaling pathway (AID 1159552; also: nearly all actives have a fitted effect of over 50% in size); conditions: C3RL4 RARE luciferase reporter, retinol-stimulated, 6 h; series mostly up to 92.4 µM
# Procedure, shortened: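 RARE-luc C3RL4 cells; cpds + 1 uM (final) retinol, 6 hr, 37 C/5% CO2; luciferase reagent, 30 min RT, luminescence readout. Inhibitors of retinol-driven signal scored.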
compound,measurement,setting,value
CN=C(NC#N)Nc1ccc(C2=NNC(=O)CC2C)cc1 (stereo unspecified),Potency,[1],inactive
same,outcome,[2],inactive
same,outcome,[3],inactive
CNC(=O)[C@H]1O[C@@H](n2cnc3c(NCc4cc(Cl)ccc4OCc4cc(C)no4)ncnc32)[C@H](O)[C@@H]1N,Potency,[1],inactive
same,outcome,[2],inactive
same,outcome,[3],inactive
CCc1ccc(C=O)cc1,Potency,[1],inactive
same,outcome,[2],inactive
same,outcome,[3],inactive
Cc1c(I)c(=O)n(-c2ccccc2)n1C,Potency,[1],inactive
same,outcome,[2],inactive
same,outcome,[3],inactive
CCC(CC)CO,Potency,[1],inactive
same,outcome,[2],inactive
same,outcome,[3],inactive
O=C(CCN1CCN(CCO)CC1)N1c2ccccc2Sc2ccc(C(F)(F)F)cc21,Potency,[1],inactive
same,outcome,[2],inactive
same,outcome,[3],inactive
CCCCN,Potency,[1],inactive
same,outcome,[2],inactive
same,outcome,[3],inactive
CC(C(=O)O)c1ccc2c(c1)CC(=O)c1ccccc1S2 (stereo unspecified),Potency,[1],inactive
same,outcome,[2],inactive
same,outcome,[3],inactive
COc1nccnc1NS(=O)(=O)c1ccc(N)cc1,Potency,[1],inactive
same,outcome,[2],inactive
same,outcome,[3],inactive
CC(C)CCCC(C)(C)O,Potency,[1],inactive
same,outcome,[2],inactive
same,outcome,[3],inactive
Cc1cc(Cl)c(C)cc1Cl,Potency,[1],inactive
same,outcome,[2],inactive
same,outcome,[3],inactive
CCNC(=O)C1CC(C)CCC1C(C)C (stereo unspecified),Potency,[1],inactive
same,outcome,[2],inactive
same,outcome,[3],inactive
Cc1ccsc1/C=C/C1=NCCCN1C,Potency,[1],inactive
same,outcome,[2],inactive
same,outcome,[3],inactive
On1nnc2ccccc21,Potency,[1],4.9 µM (active)
same,outcome,[2],inactive
same,outcome,[3],inactive
Cc1nc2n(c(=O)c1CCN1CCC(c3noc4cc(F)ccc34)CC1)CCC[C@H]2O,activation,[1],4.51% [at 15.8 µM]
same,"activity change, negative = cytotoxicity",[2],-5.89% [at 15.8 µM]
same,"activity change, negative = cytotoxicity",[3],0.276% [at 19 µM]
CO[C@@H]1[C@@H](OC(N)=O)[C@@H](O)[C@H](Oc2ccc3c(O)c(NC(=O)c4ccc(O)c(CC=C(C)C)c4)c(=O)oc3c2C)OC1(C)C,Potency,[1],inactive
same,outcome,[2],inactive
same,outcome,[3],inactive
O=C1c2ccccc2C(=O)N1CCl,Potency,[1],inactive
same,outcome,[2],inactive
same,outcome,[3],inactive
CC1(C)S[C@@H]2[C@H](N=CN3CCCCCC3)C(=O)N2[C@H]1C(=O)O,Potency,[1],inactive
same,outcome,[2],inactive
same,outcome,[3],inactive
C=C1CC/C=C(\C)CC[C@@H]2[C@@H]1CC2(C)C,Potency,[1],inactive
same,outcome,[2],inactive
same,outcome,[3],inactive
CC(=O)Nc1ccc(S(=O)(=O)Cl)cc1,Potency,[1],inactive
same,outcome,[2],inactive
same,outcome,[3],inactive
C=C(C)C(=O)OCCOP(=O)(O)OCCOC(=O)C(=C)C,Potency,[1],inactive
same,outcome,[2],inactive
same,outcome,[3],inactive
CCCCCCCCSCC,Potency,[1],inactive
same,outcome,[2],inactive
same,outcome,[3],inactive
COCCOC(=O)C1=C(C)NC(C)=C(C(=O)OC(C)C)C1c1cccc([N+](=O)[O-])c1 (stereo unspecified),Potency,[1],inactive
same,outcome,[2],inactive
same,outcome,[3],inactive
CCOc1cc(NC(C)=O)ccc1C(=O)OC,Potency,[1],inactive
same,outcome,[2],inactive
same,outcome,[3],inactive
O=S(=O)(O)c1cc(O)c2ccc(Nc3ccccc3)cc2c1,Potency,[1],inactive
same,outcome,[2],inactive
same,outcome,[3],inactive
same,outcome,[4],inactive
CCCCCCCCC(=O)Cl,Potency,[1],inactive
same,outcome,[2],inactive
same,outcome,[3],inactive
CCOC(=O)[C@H](CCc1ccccc1)N[C@@H](C)C(=O)N1C(=O)N(C)C[C@H]1C(=O)O,Potency,[1],inactive
same,outcome,[2],inactive
same,outcome,[3],inactive
CCCOC(OCCC)OCCC,Potency,[1],inactive
same,outcome,[2],inactive
same,outcome,[3],inactive
O=C1CCCC(=O)O1,Potency,[1],inactive
same,outcome,[2],inactive
same,outcome,[3],inactive
same,outcome,[4],inactive
C=C(C)C(=O)OCCN(CC)CC,Potency,[1],inactive
same,outcome,[2],inactive
same,outcome,[3],inactive
O=C(OCC(COC(=O)c1cccnc1)(COC(=O)c1cccnc1)COC(=O)c1cccnc1)c1cccnc1,Potency,[1],inactive
same,outcome,[2],inactive
same,outcome,[3],inactive
same,outcome,[4],inactive
Oc1ccccc1-c1nnco1,Potency,[1],inactive
same,outcome,[2],inactive
same,outcome,[3],inactive
same,outcome,[4],inactive
CC(=O)N[C@@H](CCC(=O)O)C(=O)O,Potency,[1],inactive
same,outcome,[2],inactive
same,outcome,[3],inactive
CC(C)(C)NC(N)=O,Potency,[1],inactive
same,outcome,[2],inactive
same,outcome,[3],inactive
CC[C@H](C)C(=O)O[C@H]1C[C@H](O)C=C2C=C[C@H](C)[C@H](CC[C@@H](O)C[C@@H](O)CC(=O)O)[C@H]21,Potency,[1],inactive
same,outcome,[2],inactive
same,outcome,[3],inactive
same,outcome,[4],inactive
COC(=O)CCCCCCCC(=O)OC,Potency,[1],inactive
same,outcome,[2],inactive
same,outcome,[3],inactive
same,outcome,[4],inactive
O=S(=O)(O)c1ccc2cc(O)c(S(=O)(=O)O)cc2c1,Potency,[1],inactive
same,outcome,[2],inactive
same,outcome,[3],inactive
same,outcome,[4],inactive
CCCCOCCOC(=O)COc1nc(Cl)c(Cl)cc1Cl,Potency,[1],inactive
same,outcome,[2],inactive
same,outcome,[3],inactive
same,outcome,[4],inactive
CC(=O)c1sc(C)nc1C,Potency,[1],inactive
same,outcome,[2],inactive
same,outcome,[3],inactive
BrCCCCCBr,Potency,[1],inactive
same,outcome,[2],inactive
same,outcome,[3],inactive
CC(C)(C)c1cc(CCC(=O)NN)cc(C(C)(C)C)c1O,Potency,[1],inactive
same,outcome,[2],inactive
same,outcome,[3],inactive
same,outcome,[4],inactive
CC(=O)/C=C/C1C(C)=CCC(C)C1(C)C (stereo unspecified),Potency,[1],inactive
same,outcome,[2],inactive
same,outcome,[3],inactive
same,outcome,[4],inactive
